Inconclusive results are not listed. Active and inactive are the calls of the source. Rule for the calls: active = hit-call score of the fitted dose curve at least 0.9, where 1 is the maximum; inconclusive = response in the unintended direction; inactive = score below 0.9.

Read-out in this assay: glucuronosyltransferase (UGT1A1), UGT1A1 (gene 54658)
The experiment in a line: CLD_UGT1A1_6hr: CellzDirect (CLD) Gene Expression Assay for glucuronosyltransferase (UGT1A1) at 6 hours (AID 2283672). The method, then:
CLD_6hr is a cell-based, multiplexed-readout assay that uses hepatocyte, a human liver primary cell, with measurements taken at 6 hours after chemical dosing in a 96-well plate.CLD_UGT1A1_6hr is one of 16 assay component(s) measured or calculated from the CLD_6hr assay. It is designed to make measurements of mRNA induction, a form of inducible reporter, as detected with chemiluminescence signals by Quantitative Nuclease Protection Assay (qNPA) technology.Data from the assay component CLD_UGT1A1_6hr was analyzed at the endpoint, CLD_UGT1A1_6hr, in the positive analysis fitting direction relative to DMSO as the negative control and baseline of activity. Using a type of inducible reporter, gain-of-signal activity can be used to understand changes in the reporter gene as they relate to the gene UGT1A1. Furthermore, this assay endpoint can be referred to as a primary readout. To generalize the intended target to other relatable targets, this assay endpoint is annotated to the transferase intended target family, where subfamily is glucuronosyltransferase.
Human hepatocyte cultures were treated daily for two consecutive days with fresh dosing solutions containing appropriate concentrations of the 320 ToxCast chemicals (chemical identities were blinded to CellzDirect and other ToxCast collaborators), vehicle control (0.2% DMSO), and positive control inducers as summarized in Table 1. Due to the large number of treatment groups and chemicals examined, the ToxCast chemicals were divided into two groups (spanning two independent cultures of hepatocytes from separate donor preparations (Hu778: ToxCast plates 1 and 2; Hu776: ToxCast plates 3 and 4). Each preparation of human hepatocyte cultures was treated with respective vehicle control, medium only control, set of six positive controls/reference chemicals for the five hepatic receptor pathways, and a subset of eight of the ToxCast chemicals (indoxacarb, pyrithiobac-sodium, norflurazon, cyhalofop-butyl, methomyl, thiram, acetochlor, and propiconazole). These replicate data, coupled with internal replicates designed within the blinded ToxCast chemical library, provided additional data to evaluate interindividual differences between hepatocyte preparations and their potential impact on chemical profiles.Cell morphology and integrity were evaluated using phase-contrast microscopy as an indicator of hepatocyte cell health (Tyson & Green, 1987). Cultures for each treatment group (i.e., media, vehicle [0.2% DMSO], positive control inducers [multiple concentrations], and the ToxCast chemicals [multiple concentrations]) were observed and cell morphology was assessed relative to vehicle control cultures at each harvest time point (0, 6, 24, or 48 h). […] Images were evaluated at the conclusion of the study to assess changes in cell integrity and account for the effects of chemical exposure on uncharacteristic changes in concentration-dependent gene expression profiles. The results from these determinations of apparent cytotoxicity were annotated (yes/no) alongside the corresponding qNPA data for reference.At the conclusion of each treatment period, hepatocyte cultures (96-well) were washed with 1 volume of HBSS, lysed by addition of 25 ul ArrayPlate lysis buffer (HTG, Tucson, AZ), and 70 ul/well of Denaturation Oil, denatured by incubation at 95C for 10 min, and frozen at approximately -70C until analysis by nuclease protection assay (qNPA) (Roberts et al., 2007). For qNPA analysis, cell lysates were thawed at 50C for approximately 30 min, qNPA probes were added, and samples were incubated at 95C for 10 min to begin the detection process by denaturing the target RNA, dissociating the duplexes and secondary structure hybridization. At the conclusion of the hybridization period, S1 nuclease reagent was added to each sample to digest all nonprotected nucleotides at 50C for 60-90 min. […]
As for `CCNc1nc(N)nc(Cl)n1`, the molecule was called inactive. As for `CCOC(=O)NCCOc1ccc(Oc2ccccc2)cc1`, the entry is “inactive”; as for `COC(=O)c1cccc(C)c1S(=O)(=O)NC(=O)Nc1nc(OCC(F)(F)F)nc(N(C)C)n1`, “inactive”. Then `CCCN(CCC)C(=O)SCC`, with “inactive”; and `CCCCC(CC)CN1C(=O)C2C3C=CC(C3)C2C1=O` (stereo not given), with “inactive”. With `COC(=O)c1ccccc1C(=O)O`, the molecule was classed as inactive. Then `C#CCOC(=O)[C@@H](C)Oc1ccc(Oc2ncc(Cl)cc2F)cc1`, with “inactive”; and `CN(C)C(=O)Nc1ccc(Cl)c(Cl)c1`, with “inactive”. For `CSC(=O)c1cccc2nnsc12`, the call was inactive. Then `CCCCCCC(C)OC(=O)COc1nc(F)c(Cl)c(N)c1Cl` (stereo not given), with “inactive”.

Turning to `COC(=O)c1ccc(CNS(C)(=O)=O)cc1S(=O)(=O)NC(=O)Nc1nc(OC)cc(OC)n1`, the outcome was inactive.

For the molecule `OB(O)O`, the call was inactive. For the molecule `COc1c(Cl)ccc(Cl)c1C(=O)O`, the call was inactive. As for `N#CSCSc1nc2ccccc2s1`, the entry is “inactive”. As for `CCSC(=O)N(CC(C)C)CC(C)C`, the entry is “inactive”; as for `CCCCC(CC)COC(=O)c1ccccc1C(=O)O` (stereo not given), “inactive”. For `CCOC(=O)COc1cc(-n2ncc(C(F)(F)F)c(C)c2=O)c(F)cc1Cl`, the call was inactive. Then `CCOC(=O)C(C)Oc1ccc(Oc2nc3ccc(Cl)cc3o2)cc1` (stereo not given), with “inactive”; and `CCC(O)=C1C(=O)CC(C(=O)O)CC1=O` (stereo not given), with “inactive”; and `S=C(S)NCCNC(=S)S.[Mn+2].[S-]C([S-])=NCCN=C([S-])[S-].[Zn+2]`, with “inactive”. As for `Oc1ccc(C(c2ccc(O)cc2)C(Cl)(Cl)Cl)cc1`, the entry is “inactive”. Turning to `CCCN(CCC)c1c([N+](=O)[O-])cc(C(F)(F)F)c(N)c1[N+](=O)[O-]`, the molecule was called inactive.

`CC(C)(C)[C@@H](O)[C@@H](Cc1ccc(Cl)cc1)n1cncn1`: the molecule was classed as inactive.

On to `CC(C)(c1ccc(O)cc1)c1ccc(O)cc1`, for which the call was inactive. Consider `C=CCOC(Cn1ccnc1)c1ccc(Cl)cc1Cl` (stereo not given), for which the molecule was classed as inactive. Then `COC(=O)CSc1cc(N=c2sc(=O)n3n2CCCC3)c(F)cc1Cl`, with “inactive”; and `CCN(CC)C(=O)c1cccc(C)c1`, with “inactive”. As for `c1ccc2[nH]c(-c3cscn3)nc2c1`, the entry is “inactive”; as for `CCCCOCCOCCOCc1cc2c(cc1CCC)OCO2`, “inactive”; as for `CCC(C)OC(=O)N1CCCCC1CCO` (stereo not given), “inactive”. For `COC(=O)c1ccccc1S(=O)(=O)NC(=O)Nc1nc(OC(F)F)cc(OC(F)F)n1`, the call was inactive. Turning to `CCOC(=O)C(C)Oc1ccc(Oc2cnc3cc(Cl)ccc3n2)cc1` (stereo not given), the molecule was classed as inactive. For `CCCCCOC(=O)COc1cc(N2C(=O)C3=C(CCCC3)C2=O)c(F)cc1Cl`, the outcome was inactive. On to `CCOC(=O)[C@H](C)Oc1ccc(Oc2nc3ccc(Cl)cc3o2)cc1`, for which the call was inactive. In the case of `CCCCOC(=O)[C@@H](C)Oc1ccc(Oc2ccc(C(F)(F)F)cn2)cc1`, the outcome was inactive.

In the case of `CCN(Cc1c(F)cccc1Cl)c1c([N+](=O)[O-])cc(C(F)(F)F)cc1[N+](=O)[O-]`, the outcome was inactive. Take `CCCCOC(=O)C(C)Oc1ccc(Oc2ccc(C(F)(F)F)cn2)cc1` (stereo not given): the outcome was inactive.

Consider `COc1nc(C)nc(NC(=O)NS(=O)(=O)c2ccccc2OCCCl)n1`, for which the call was inactive. Turning to `COC(=O)c1c(Cl)nn(C)c1S(=O)(=O)NC(=O)Nc1nc(OC)cc(OC)n1`, the outcome was inactive. For `COC(=O)c1ccc(I)cc1S(=O)(=O)NC(=O)Nc1nc(C)nc(OC)n1`, the result was inactive.

For the origin of these results see PubChem BioAssay (EPA / NIEHS).
